Source: the supplement of paper PMC12350171
Structures can show the parent of a compound that is named as a salt.

How the values were obtained:
Settings in all cases: 20 µM
[1] = system: Haemophilus parainfluenzae; test: growth AUC normalised to DMSO control (fraction of control); higher = less growth inhibition, active = hit call of the paper
Procedure, shortened: (§1)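 Three biological replicates were carried out, with OD578 read hourly for 24 h. Before inoculation at a starting OD578 of 0.01, pathogens were passaged anaerobically twice; plates were pre-reduced mGAM containing 20 μM compound and 1% DMSO, sealed with breathable membranes, and the Haemophilus parainfluenzae medium carried added hemin and NAD. Area under each growth curve was calculated by the trapezoidal rule up to the exponential-to-stationary transition and normalised to DMSO controls on the same plate.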

[2] = system: Salmonella enterica typhimurium; test: as above
Procedure, shortened: as §1

[3] = system: Shigella flexneri; test: as above
Procedure, shortened: as §1

[4] = system: Vibrio cholerae; test: as above
Procedure, shortened: as §1

[5] = system: Yersinia pseudotuberculosis; test: as above
Procedure, shortened: as §1

[6] = system: P. vulgatus RND KO; test: growth AUC normalised to DMSO control (median) (fraction of control); higher = less growth inhibition, active = hit call of the paper
Procedure, shortened: (§2)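 Strains were passaged twice overnight without oxygen, then grown in mGAM in 96-well plates with each approved-drug library compound at 20 μM and 1% DMSO, starting at OD578 0.01. OD578 was read hourly for 24 h inside an anaerobic incubator. Curves were truncated at entry into stationary phase, and the trapezoidal-rule area under the curve was normalised to same-plate vehicle wells. The value is the median across three biological replicates.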

[7] = system: P. vulgatus WT; test: as above
Procedure, shortened: as §2

[8] = system: S. enterica typhimurium WT; test: as above
Procedure, shortened: as §2

[9] = system: S. enterica typhimurium tolC KO; test: as above
Procedure, shortened: as §2

Measured: growth AUC normalised to DMSO control
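For growth AUC normalised to DMSO control (median) in this document: active when median AUC fell below 0.1.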

CNC(=O)Oc1ccc2c(c1)[C@]1(C)CCN(C)[C@@H]1N2C [Eserine hemisulfate salt]
inactive: [1] 0.975 | [2] 1.01 | [3] 1.02 | [4] 1.06 | [5] 0.97 | [6] 1.07 | [7] 1.06 | [8] 0.999 | [9] 0.993

C[C@]12CC[C@H]3[C@@H](CCC4=CC(=O)CC[C@@H]43)[C@@H]1CC[C@@H]2O [Nandrolone]
inactive: [1] 1.99 | [2] 0.995 | [3] 0.981 | [4] 0.967 | [5] 0.981 | [6] 0.999 | [7] 1.03 | [8] 1.01 | [9] 0.981

O=[N+]([O-])O[C@@H]1CO[C@H]2[C@@H]1OC[C@@H]2O [Isosorbide mononitrate]
inactive: [1] 1.05 | [2] 1.01 | [3] 1.03 | [4] 1.02 | [5] 1 | [6] 0.946 | [7] 0.958 | [8] 1 | [9] 0.99

CCC1(CC)C(=O)C=CNC1=O [Pyrithyldione]
inactive: [1] 1.01 | [2] 0.992 | [3] 1 | [4] 1.05 | [5] 1 | [6] 1.01 | [7] 1 | [8] 1.02 | [9] 0.998

CN[C@@H]1[C@@H](O)[C@@H](O[C@@H]2[C@@H](O)[C@H](O[C@H]3O[C@H](CN)CC[C@H]3N)[C@@H](N)C[C@H]2N)OC[C@]1(C)O.CN[C@@H]1[C@@H](O)[C@@H](O[C@@H]2[C@@H](O)[C@H](O[C@H]3O[C@H]([C@@H](C)N)CC[C@H]3N)[C@@H](N)C[C@H]2N)OC[C@]1(C)O.CN[C@@H]1[C@@H](O)[C@@H](O[C@@H]2[C@@H](O)[C@H](O[C@H]3O[C@H]([C@@H](C)NC)CC[C@H]3N)[C@@H](N)C[C@H]2N)OC[C@]1(C)O [Gentamicine sulfate]
inactive: [1] 0.864 | [2] 1 | [3] 1.02 | [4] 1.04 | [5] 1.02 | [6] 1.05 | [7] 1.02 | [8] 1 | [9] 1

CCN[C@@H](C)Cc1cccc(C(F)(F)F)c1 [Dexfenfluramine hydrochloride]
inactive: [1] 1.01 | [2] 0.995 | [3] 1.02 | [4] 1.02 | [5] 0.995 | [6] 1 | [7] 1.02 | [8] 0.996 | [9] 1

CC(Cc1ccccc1)NCCC(c1ccccc1)c1ccccc1 (centres undefined) [Prenylamine lactate]
inactive: [1] 1.05 | [2] 1.01 | [3] 1.07 | [4] 1.02 | [5] 1.02 | [6] 1.04 | [7] 1.04 | [8] 0.993 | [9] 0.97

CCN(CC)C(C)C(=O)c1ccccc1 (centres undefined) [Amfepramone hydrochloride]
inactive: [1] 0.998 | [2] 0.995 | [3] 0.982 | [4] 0.999 | [5] 1.02 | [6] 1.01 | [7] 1.01 | [8] 1.01 | [9] 0.988

NCC1(CC(=O)O)CCCCC1 [Gabapentin]
inactive: [1] 0.891 | [2] 1.01 | [3] 1.05 | [4] 1.03 | [5] 1.01 | [6] 1.04 | [7] 1.04 | [8] 1.01 | [9] 1.01

NC(=O)C[S+]([O-])C(c1ccccc1)c1ccccc1 (centres undefined) [Modafinil]
inactive: [1] 1 | [2] 0.994 | [3] 0.982 | [4] 0.998 | [5] 0.998 | [6] 1 | [7] 0.993 | [8] 1 | [9] 0.976

C#C[C@]1(O)CC[C@H]2[C@@H]3CCC4=CC(=O)CC[C@]4(C)[C@H]3CC[C@@]21C [Ethisterone]
inactive: [1] 1.02 | [2] 1.01 | [3] 1.02 | [4] 1.02 | [5] 1 | [6] 1.05 | [7] 1.04 | [8] 1.02 | [9] 0.998

COc1ccc2c(c1)[C@]13CCCC[C@@H]1[C@H](C2)N(C)CC3 [Dextromethorphan hydrobromide monohydrate]
inactive: [1] 1.02 | [2] 0.982 | [3] 0.988 | [4] 0.955 | [5] 0.97 | [6] 1.02 | [7] 1 | [8] 0.995 | [9] 0.985

COc1cccc(C2(O)CCCCC2CN(C)C)c1 (centres undefined) [Tramadol hydrochloride]
inactive: [1] 0.971 | [2] 0.98 | [3] 0.992 | [4] 0.983 | [5] 0.994 | [6] 0.988 | [7] 0.989 | [8] 0.986 | [9] 0.986

COc1cc([C@@H]2c3cc4c(cc3[C@H](O)[C@H]3COC(=O)[C@H]23)OCO4)cc(OC)c1OC [Podophyllotoxin]
inactive: [1] 1.04 | [2] 0.999 | [3] 0.999 | [4] 1.02 | [5] 1.01 | [6] 1 | [7] 1.02 | [8] 0.998 | [9] 0.996

C[N+]1(C)CCOC(O)(c2ccc(-c3ccc(C4(O)C[N+](C)(C)CCO4)cc3)cc2)C1 (centres undefined) [Hemicholinium bromide]
inactive: [1] 0.977 | [2] 1 | [3] 1.03 | [4] 1.06 | [5] 1.03 | [6] 1 | [7] 1.02 | [8] 1.01 | [9] 1

CC(=O)OCC(=O)[C@H]1CC[C@H]2[C@@H]3CC[C@H]4C[C@H](O)CC[C@]4(C)[C@H]3C(=O)C[C@]12C [Alfadolone acetate]
inactive: [1] 1.26 | [2] 1.01 | [3] 0.99 | [4] 0.987 | [5] 0.992 | [6] 1.04 | [7] 1.05 | [8] 1.01 | [9] 0.941

CCC1(c2ccc(N)cc2)CCC(=O)NC1=O (centres undefined) [Glutethimide, para-amino]
inactive: [1] 1.04 | [2] 1.01 | [3] 1 | [4] 1.04 | [5] 0.988 | [6] 1.02 | [7] 1.04 | [8] 1.02 | [9] 0.993

CC(=O)O[C@H]1C[C@@H]2CC[C@@H]3[C@H](CC[C@@]4(C)[C@H]3C[C@H]([N+]3(C)CCCCC3)[C@@H]4OC(C)=O)[C@@]2(C)C[C@@H]1[N+]1(C)CCCCC1 [Pancuronium bromide]
inactive: [1] 1.04 | [2] 1.01 | [3] 1.05 | [4] 1.04 | [5] 1 | [6] 1.01 | [7] 1.04 | [8] 1.03 | [9] 1.01

C=CCN1CC[C@]23c4c5ccc(O)c4O[C@H]2C(=O)CC[C@@]3(O)[C@H]1C5 [Naloxone hydrochloride]
inactive: [1] 1.01 | [2] 0.981 | [3] 1.03 | [4] 1 | [5] 1.01 | [6] 1.03 | [7] 0.997 | [8] 1.01 | [9] 1

CNC(C)(C)Cc1ccccc1 [Mephentermine hemisulfate]
inactive: [1] 1.09 | [2] 1.03 | [3] 1.03 | [4] 1.06 | [5] 0.977 | [6] 1.03 | [7] 1.08 | [8] 1 | [9] 0.994

CC[N+]1(C)CCCC(OC(=O)C(O)(c2ccccc2)c2ccccc2)C1 (centres undefined) [Pipenzolate bromide]
inactive: [1] 0.996 | [2] 0.993 | [3] 0.977 | [4] 0.998 | [5] 1.01 | [6] 1 | [7] 1.02 | [8] 1 | [9] 0.999

O=C(NCNC(=O)NC1C(=O)NC(=O)N1CO)NC1C(=O)NC(=O)N1CO (centres undefined) [Imidurea]
inactive: [1] 0.992 | [2] 1 | [3] 0.995 | [4] 1.01 | [5] 1 | [6] 0.991 | [7] 1.01 | [8] 0.998 | [9] 0.996

CO[C@]12C[C@@H](COC(=O)c3cncc(Br)c3)CN(C)[C@@H]1Cc1cn(C)c3cccc2c13 [Nicergoline]
inactive: [1] 1.03 | [2] 1.01 | [3] 1 | [4] 0.996 | [5] 1 | [6] 0.933 | [7] 0.948 | [8] 1 | [9] 0.942

C=C(C)[C@@H]1[C@H]2OC(=O)[C@@H]1[C@]1(O)C[C@H]3O[C@]34C(=O)O[C@H]2[C@]14C [Picrotoxinin]
inactive: [1] 1 | [2] 1 | [3] 0.96 | [4] 1 | [5] 0.997 | [6] 1.03 | [7] 1.03 | [8] 1.02 | [9] 1.02

CCC(=O)O[C@H]1CC[C@H]2[C@@H]3CCC4=CC(=O)CC[C@]4(C)[C@H]3CC[C@]12C [Testosterone propionate]
inactive: [1] 1.06 | [2] 1.02 | [3] 1.03 | [4] 1.04 | [5] 0.989 | [6] 1 | [7] 1.01 | [8] 1.02 | [9] 0.911

COc1ccc(CN2CCNCC2)c(OC)c1OC [Trimetazidine dihydrochloride]
inactive: [1] 1.02 | [2] 0.989 | [3] 1.03 | [4] 1.02 | [5] 1.01 | [6] 1.01 | [7] 1.01 | [8] 0.997 | [9] 0.994
